APEX1 inh: blocks human APE1 abasic DNA cleavage; P27695; Potency, µM (doses to about 65.8 µM), for the others: top-dose activity change, negative = inhibition, most hits filed as inhibitors; AID 2517; 0.35% of 350,000 active; recombinant APE1, TAMRA/BHQ-2 abasic DNA cleavage fluorescence;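 further: plate controls were vehicle for no effect and reference inhibitor for full effect; nearly all actives have a fitted effect of over 55% in size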
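Incision of a quenched TAMRA/BHQ-2 THF abasic-site duplex (50 nM) by 0.75 nM APE1, after 15 min compound preincubation, measured as fluorescence increase over three 60 s reads. Values normalized to buffer, DMSO and NSC13755 control wells.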
PKM2 act: activators of human pyruvate kinase M2. 0.34% of 260,000 active. purified PKM2, Kinase-Glo ATP luminescence, activation; response scale: 0% is enzyme alone, no compound. P14618. Potency, µM (doses to about 57.5 µM), without a hit: at the highest dose activation, hits mostly activators; further: nearly all actives have a fitted effect of over 55% in size
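Purified hPK-M2 (>95%) run at intermediate activity with 0.1 mM ADP and 0.5 mM PEP in 50 mM imidazole pH 7.2, KCl, MgCl2; 1 h room temperature. ATP formed read by Kinase-Glo luminescence; normalized to uninhibited and no-enzyme controls.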
BLM helicase inh: inhibitors of human Bloom syndrome helicase BLM; P54132; recombinant BLM DNA unwinding, fluorescence dequenching; Potency, µM (series often up to 56.1 µM), for inactives: at the highest dose activity change, negative = inhibition, most hits filed as inhibitors; 0.2% of 350,000 active; AID 2528;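 further: plate controls were vehicle for no effect and no enzyme for full effect; nearly all actives have a fitted effect of over 35% in size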
KDM4E inh: inhibitors of human JMJD2E histone demethylase. B2RXH2. JMJD2E catalytic domain, FDH-coupled NADH fluorescence (FDH is formaldehyde dehydrogenase). Potency, µM (series often up to 57.1 µM), without a hit: top-dose activity change, negative = inhibition, hits mostly inhibitors. 1.6% of 230,000 active. AID 2147; active means well fitted inhibition curve with a large enough effect, not every such curve was filed as active; inconclusive means small, poorly fitted or top-dose-only effect, or another doubt; inactive means no such curve, though single readings can be large or run the other way;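 further: 0% = wells with enzyme and -100% = buffer wells without enzyme; nearly all actives have a fitted effect of over 50% in size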
RECQ1 inh: RECQ1 (human) helicase inhibition; P46063; Potency, µM (titrated, usually from 57.3 µM), for inactives: top-dose activity, negative = inhibition, usual class: inhibitors; 0.54% of 240,000 active; RECQ1 DNA unwinding, red fluorescence kinetic read;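 further: plate controls were vehicle for no effect and no enzyme for full effect; nearly all actives have a fitted effect of over 30% in size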
Target sequence (P46063 whole entry, looked up): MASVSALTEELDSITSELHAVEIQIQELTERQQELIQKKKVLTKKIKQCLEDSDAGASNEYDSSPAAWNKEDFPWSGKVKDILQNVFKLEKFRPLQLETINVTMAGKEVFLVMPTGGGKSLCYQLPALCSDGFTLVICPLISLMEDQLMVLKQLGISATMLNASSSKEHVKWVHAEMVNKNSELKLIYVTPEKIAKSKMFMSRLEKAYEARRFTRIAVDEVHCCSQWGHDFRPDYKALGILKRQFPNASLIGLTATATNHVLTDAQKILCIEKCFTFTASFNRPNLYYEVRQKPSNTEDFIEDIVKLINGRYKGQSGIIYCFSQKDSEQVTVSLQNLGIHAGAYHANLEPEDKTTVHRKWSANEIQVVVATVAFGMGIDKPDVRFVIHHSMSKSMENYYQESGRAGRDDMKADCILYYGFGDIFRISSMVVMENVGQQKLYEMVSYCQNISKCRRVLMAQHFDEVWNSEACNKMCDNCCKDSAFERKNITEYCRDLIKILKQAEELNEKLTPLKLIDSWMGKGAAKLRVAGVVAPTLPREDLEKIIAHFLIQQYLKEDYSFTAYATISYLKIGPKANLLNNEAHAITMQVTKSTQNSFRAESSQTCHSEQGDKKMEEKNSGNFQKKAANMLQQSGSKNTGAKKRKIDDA
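RECQ1T1 50 nM; forked duplex (20 bp + 30-nt ss tails) 200 nM, ATP 2 mM final; pH 8.0, 2 mM MgCl2, 2.5 ug/ml poly(dI-dC); 15 min compound preincubation; discontinuous kinetic read over 2 h at RT.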
An asterisk follows results filed as active; i = inactive; ? = inconclusive; nt = no result given; [ ] = another dose, or the depositor's remark. This excerpt belongs to a sample that is enriched for hits. Unless noted, the call rests on the fitted dose curve; in most records, active means well fitted curve in the direction sought with a large enough effect; inconclusive means small, poorly fitted or top-dose-only effect, or another doubt; inactive means no such curve, though single readings can be large; an effect the other way counts as inactive or inconclusive. Unless noted, on the % scale 0 is the no-effect control and ±100 the full control effect; potency means the concentration at half of the fitted maximal effect.

SMILES	APEX1 inh	PKM2 act	BLM helicase inh	KDM4E inh	RECQ1 inh
COc1cccc([C@@H]2Oc3ccc(Br)cc3[C@H](O)[C@H]2O)c1	2.0%	nt	-3.4%	4.1%	5.5%
O=c1c(-c2cccs2)nc2cnc(N3CCNCC3)nc2n1Cc1cccs1	?	nt	?	nt	-24.5%
COc1cc(/C=C2\SC(=S)N(C(C(=O)O)c3ccccc3)C2=O)ccc1O (stereo not drawn)	-11.4%	-0.4%	-7.7%	-5.4%	22.4µM*
CCOC(=O)NNc1ccc2nonc2c1[N+](=O)[O-]	?	-0.9%	-26.4%	6.31µM*	?
CC(=O)c1cccc(NC(=O)Cn2c(=O)c(CNc3ccc(C)cc3)cc3cc4c(cc32)OCCO4)c1	nt	nt	-6.3%	nt	nt
CCOC(=O)c1sc2nc3c(SCCC#N)cc(C(=O)c4cc(F)ccc4O)cn3c(=O)c2c1C	-5.9%	2.6%	-8.8%	?	-3.6%
O=C(Cn1nnc(-c2ccccc2Cl)n1)N1CCN(S(=O)(=O)c2ccc(Cl)cc2)CC1	-6.4%	7.94µM*	-1.7%	-0.8%	-5.3%
Cc1nn(C(C)(C)C)c(OC(=O)c2cccc(F)c2)c1Sc1ccccc1	nt	nt	-8.4%	nt	nt
COc1ccco1	-5.6%	nt	-2.0%	nt	4.4%
CC(C)(C)n1ncc2c(=O)n(Cc3ccc(C#N)cc3)cnc21	1.7%	nt	nt	nt	nt
Cc1c(C(=O)NCc2ccc3c(c2)OCO3)oc2ccc(S(=O)(=O)N3CCCC3)cc12	-4.8%	?	-8.7%	35.5µM*	-19.0%
Cc1nc(SCc2ccccc2)c2ccsc2n1	-8.6%	15.8µM*	-6.3%	1.5%	i
COc1c(-c2coc3cc4c(cc3c2=O)CC(OC(C)=O)C(C)(C)O4)ccc2c1C=CC(C)(C)O2 (stereo not drawn)	22.4µM*	nt	-3.2%	-1.1%	-4.8%
CCN(CC)c1ccc2nc3ccc(N)cc3[n+](-c3ccccc3)c2c1	23.8µM*	nt	nt	nt	nt
N#C/C(=C\c1ccc(OC(=O)c2ccc(Br)s2)cc1)c1nc2ccccc2[nH]1	-2.2%	-8.9%	-26.0%	17.8µM*	17.7%
O=C(N/N=C/c1cc(Br)ccc1O)c1cccc(N2CCCC2=O)c1	0.1%	0.8%	-1.2%	28.2µM*	0.6%
O=S(=O)(NC1CCC(CNS(=O)(=O)c2c(F)cccc2F)CC1)c1ccc2c(c1)OCCO2 (stereo not drawn)	-8.9%	nt	nt	nt	nt
C=C(C)C1CCC(C)C(OC(C)=O)C1 (stereo not drawn)	-1.7%	nt	1.0%	nt	-10.0%
O=C(O)CCN1C(=O)/C(=C2\C(=O)N(Cc3ccccc3Cl)c3ccccc32)SC1=S	7.52µM*	nt	-20.6%	nt	nt
O=C(Cn1nnc(-c2ccccc2Cl)n1)N1CCCCC1	5.3%	0.2%	1.5%	nt	nt
O=c1ccc2ccc(O)c(O)c2o1	12.6µM*	nt	nt	7.08µM*	i
O=C(CSc1n[nH]c(-c2cccs2)n1)N1CCN(S(=O)(=O)c2ccccc2)CC1	-3.6%	25.1µM*	1.0%	1.3%	0.1%
O=C(CNC(=O)c1cccs1)N/N=C/c1ccc(O)cc1O	-3.0%	6.8%	-0.1%	3.16µM*	-13.4%
CC(=O)c1c(C)[nH]c(C(=O)Nc2ccc(S(=O)(=O)N(C)C)cc2)c1C	3.3%	7.08µM*	-3.0%	3.8%	-13.2%
Oc1ccc(/C=N/NC(=S)Nc2cccnc2)cc1O	?	-5.8%	-5.1%	15.8µM*	8.91µM*
SMILES	APEX1 inh	PKM2 act	BLM helicase inh	KDM4E inh	RECQ1 inh
COc1cccc(C(=O)Nc2ccc3nc(SCC(=O)N4CCOCC4)sc3c2)c1	nt	nt	1.3%	nt	nt
COc1ccc(-c2nc3oc4cc(OC)ccc4c(=O)c3c(=O)n2Cc2ccco2)cc1	-4.1%	?	-11.8%	?	-14.4%
O=C(CN1CCCc2ccccc21)N/N=C/c1ccccc1	-5.7%	0.9%	-3.0%	-24.8%	4.8%
C[C@H]1Cc2c(COc3ccccc3)nc3c(c2CO1)CN(S(=O)(=O)c1ccc(Cl)c2nonc12)CC3	-2.6%[12.4 µM]	-8.6%[11.5 µM]	-13.2%[12.4 µM]	-1.5%[11.4 µM]	6.2%[11.5 µM]
C[C@H]1CC2[C@@H]3CCC4=CC(=O)C=C[C@]4(C)[C@@]3(F)[C@@H](O)C[C@]2(C)[C@@]1(O)C(=O)CO (stereo partly drawn)	-7.2%	nt	nt	4.5%	-5.2%
O=C1NC(=O)C(Cc2ccc(OCCN3COc4ccccc4C3=O)cc2)S1 (stereo not drawn)	13.4%	nt	0.8%	nt	20.3%
CCN1C(=O)NC(c2ccccc2)C1=O (stereo not drawn)	-9.3%	nt	nt	nt	nt
CCCCn1c(NC(=O)c2ccccc2)c(C#N)c2nc3ccccc3nc21	?	3.1%	1.58µM*	?	3.55µM*
O=C(CSc1ccc(F)cc1)N1CCN(S(=O)(=O)c2ccccc2)CC1	-0.1%	3.16µM*	-8.1%	-5.1%	-1.4%
COc1ccccc1NS(=O)(=O)c1cc(NC(=O)c2[nH]c(C)c(C(C)=O)c2C)ccc1N1CCOCC1	-5.5%	15.8µM*	-7.4%	-2.6%	8.2%
COc1cc(/C=C2\SC(=S)N(NS(=O)(=O)c3ccc(C)cc3)C2=O)ccc1O	-11.2%	-2.2%	-16.7%	-0.9%	22.4µM*
COc1ccc(NC(=O)CSc2n[nH]c(N)n2)c([N+](=O)[O-])c1	-3.7%	14.1µM*	-2.0%	1.4%	i
C=CC1=C2C=C(C3CC3)N(Cc3ccccc3)C=C2C(=O)C(C)(OC(=O)c2ccco2)C1=O (stereo not drawn)	-3.0%[12.4 µM]	0.0%[11.5 µM]	-8.4%[12.4 µM]	-7.3%[11.4 µM]	i[11.5 µM]
COc1cc(/C=C2\SC(=S)N(NS(=O)(=O)c3ccccc3)C2=O)ccc1O	-10.8%	0.9%	-6.4%	2.7%	28.2µM*
CCc1cc(C(=O)N=Nc2c(O)[nH]c3ccc([N+](=O)[O-])cc23)c2ccccc2n1	-10.6%	7.8%	17.8µM*	-7.7%	0.5%
Oc1ccc2cc(SSc3ccc4cc(O)ccc4c3)ccc2c1	-2.3%	nt	nt	nt	-4.9%
O=C1C(O)=C(O)C(=O)C(O)=C1O	10µM*	nt	?	12.6µM*	-16.8%
CCCCCCCCCCCCCCCCOCCOCCOCCOCCOCCOCCOCCOCCOCCOCCOCCOCCOCCOCCOCCOCCOCCOCCOCCOCCO	nt	nt	-7.3%	nt	nt
COc1ccc(-c2cc(C3C4C=CCCC4(C)C(=O)N3Cc3ccccc3)ccc2F)cc1OC (stereo not drawn)	-2.8%	nt	-6.3%	nt	-5.1%
Cc1ccc(C#N)cc1	2.0%	nt	nt	nt	1.1%

Screening results (PubChem BioAssay)
